# Assay outcomes from PubChem BioAssay.
# Shown are actives, neighbours in structure and some others; about 4.1% of the full set was active somewhere.
# HIV Env fusion: inhibitors of HIV Env-mediated cell fusion | HeLa-JRFL Env/CEM21 cell fusion, luciferase | inhibition, % at 12.3 µM | 1.1% of 360,000 active | AID 651610;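 active = mean replicate inhibition score of at least 50 and every replicate individually at or above 50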
# PglD DTNB: inhibitors of Campylobacter jejuni PglD acetyltransferase; 0.098% of 360,000 active; inhibition, % at 12.5 µM; purified PglD enzyme, DTNB colorimetric CoA detection; in the data active = inhibition above about 16%, passing the limit was not always enough
# NSD2 HMT inh: blocks human histone methyltransferase NSD2. O96028. AID 743445. 0.54% of 310,000 active. NSD2 peptide methylation, AlphaScreen, 120 min. inhibition, % at 12.5 µM; in the data active = inhibition above about 50%
# CASP6 VEID inh: caspase-6 (human) enzyme inhibition; P55212; purified caspase-6, Z-VEID-R110 cleavage fluorescence; inhibition, % at 12.5 µM; 0.53% of 350,000 active; AID 686996;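 active = mean inhibition across replicates at least about 35%, with every replicate also reaching that limit, limit read from the data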
# Target sequence (P55212 24-179 limits assumed): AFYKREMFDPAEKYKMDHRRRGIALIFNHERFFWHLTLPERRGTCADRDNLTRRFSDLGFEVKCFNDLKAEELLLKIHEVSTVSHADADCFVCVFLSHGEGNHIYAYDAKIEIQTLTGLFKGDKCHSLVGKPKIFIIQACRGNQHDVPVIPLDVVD
# Target sequence (P55212 194-293 limits assumed): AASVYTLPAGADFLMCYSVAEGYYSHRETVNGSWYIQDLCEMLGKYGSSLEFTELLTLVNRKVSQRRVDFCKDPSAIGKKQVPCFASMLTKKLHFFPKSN
# CFTR F508del cor: CFTR F508del correction in bronchial cells | AID 720511 | 0.36% of 350,000 active | activity (quench increase), % at 7.58 µM | CFBE cells, YFP halide quenching; stimulated with forskolin plus potentiator P3; % fluorescence drop versus neutral controls;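 active = mean added fluorescence quench of at least 8% versus neutral control, with both replicates also reaching 8%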;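 also: cells transiently co-express mutant CFTR-F508del with the halide-sensitive YFP; corrector assay measuring rescue of mutant channel to the surface after 24 h compound exposure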
# ALR H2O2 inh: inhibitors of human sulfhydryl oxidase ALR | P55789 | purified ALR, DTT oxidation, H2O2 HRP-luminol luminescence | inhibition, % (no concentration beside the values) | 3.8% of 290,000 active;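 active = mean replicate inhibition above about 79%, with every replicate also reaching it, limit read from the data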
# Target sequence (P55789 whole entry, looked up): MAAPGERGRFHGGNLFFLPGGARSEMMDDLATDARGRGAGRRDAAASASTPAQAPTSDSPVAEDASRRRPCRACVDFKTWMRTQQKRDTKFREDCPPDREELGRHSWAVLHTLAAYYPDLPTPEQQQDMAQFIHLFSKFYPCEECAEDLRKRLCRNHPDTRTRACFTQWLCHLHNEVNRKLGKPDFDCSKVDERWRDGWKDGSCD
# A number is an active result; i = inactive; nt = no result given; [ ] = another dose, or the depositor's remark.
SMILES,HIV Env fusion,PglD DTNB,NSD2 HMT inh,CASP6 VEID inh,CFTR F508del cor,ALR H2O2 inh
O=C(NCCc1ccccc1F)c1ccc2c(c1)OCCO2,76,i,nt,i,i,i
CCOc1ccc(NC(=O)CSc2nccn(-c3ccc4c(c3)OCCO4)c2=O)cc1,i,nt,i,i,i,98
O=C(CC1C(=O)NCCN1Cc1ccc(F)cc1)NCCN1CCCc2ccccc21 (configuration not stated),i,nt,i,i,i,98.9
C[C@@H]1CN([C@@H](C)CO)C(=O)c2cc(NC(=O)Nc3ccccc3)ccc2O[C@@H]1CN(C)Cc1ccc2c(c1)OCO2,nt,i,nt,54,i,nt
Cn1nnc2cc(NC(=O)Nc3ccccc3F)ccc21,i,i,i,i,i,nt
COc1ccccc1-c1cnc2c(c1)C(=O)N([C@@H](C)CO)C[C@@H](C)[C@@H](CN(C)Cc1ccncc1)O2,i,i,nt,i,i,nt
C[C@H]1CN([C@@H](C)CO)S(=O)(=O)c2ccc(C#CCN(C)C)cc2O[C@H]1CN(C)Cc1ccncc1,nt,i,nt,i,i,nt
CNC[C@@H]1OCCCC[C@@H](C)Oc2ccc(NS(=O)(=O)c3ccc(OC)cc3)cc2C(=O)N([C@H](C)CO)C[C@@H]1C,i,i,nt,i,i,nt
O=C(CCN1CCN(c2ccccc2)CC1)N/N=C/c1ccc(O)c(O)c1O,i,i,i,65,i,nt
C[C@H](CO)N1C[C@H](C)[C@@H](CN(C)Cc2cncnc2)Oc2ncc(/C=C/c3ccccc3)cc2C1=O,i,i,nt,i,i,nt
COCCCNC(=O)N1c2ccccc2Sc2ccccc21,i,i,i,i,i,i
COc1ccc2c3c([nH]c2c1)[C@@H](CO)N(C(=O)c1cnccn1)CC31CN(S(C)(=O)=O)C1,nt,nt,nt,i,i,nt
C[C@@H]1CN([C@H](C)CO)C(=O)Cc2cc(NC(=O)Nc3ccc4c(c3)OCO4)ccc2O[C@@H]1CN(C)S(=O)(=O)c1ccccc1,i,nt,nt,i,i,nt
COc1cc2sc3ccc(C#Cc4ccccn4)cc3c(=O)c2cc1OC,56,i,nt,i,i,i
CCC(=O)Nc1ccc2c(c1)OC[C@H](C)N(C(=O)Cc1ccccn1)C[C@H](C)[C@@H](OC)CN(C)C2=O,nt,i,nt,nt,i,nt
CCOC(=O)c1nnc(-c2cccs2)nc1Oc1ccccc1C(=O)OC,i,i,i,nt,nt,i
CO[C@H]1CN(C)C(=O)c2cc(NC(=O)C3CC3)ccc2OC[C@H](C)N(C)C[C@@H]1C,nt,i,nt,nt,i,nt
COc1ccc(-c2cc(C(=O)NN)[nH]n2)cc1OC,i,nt,i,i,i,98.4
C/C=C/c1ccc2c(c1)O[C@H](CN(C)C(=O)C1CCC1)[C@@H](C)CN([C@H](C)CO)S2(=O)=O,i,nt,nt,nt,i,nt
COc1ccc(-c2cc(C(=O)NNC(=S)NC(=O)c3c(-c4ccccc4)noc3C)[nH]n2)cc1,69,nt,nt,i,i,i
C=CCn1c(SCC(=O)Nc2ccccc2C)nc(O)cc1=O,i,i,i,i,i,92
COc1ccc(C(=O)N/N=C/c2ccc(N3CCOCC3)s2)cc1OC,nt,i,i,i,i,93.1
Cc1cc2nc(-c3cccnc3SCC(=O)NCc3ccco3)[nH]c2cc1C,nt,nt,i,i,i,99
O=C(NCc1ccccc1)[C@@H]1CCCN1C(=O)[C@@H]1CCCN1C(=O)c1cccc2ccccc12,75,nt,nt,i,i,nt
c1ccc(-c2nnc(CN3CCN(c4ccccc4)CC3)o2)cc1,i,i,nt,i,i,98
SMILES,HIV Env fusion,PglD DTNB,NSD2 HMT inh,CASP6 VEID inh,CFTR F508del cor,ALR H2O2 inh
COC(=O)c1c2oc(c1C(=O)OC)C(=O)N[C@H](Cc1ccccc1)Cn1cc(nn1)[C@H](Cc1ccccc1)NC(=O)N[C@H](CO)CC2,i,i,nt,i,i,nt
Cc1ccc(NC2=C/C(=N/S(=O)(=O)c3cccs3)c3ccccc3C2=O)cc1C,i,i,i,i,nt,nt
O=C(CSc1nc(O)cc(=O)n1-c1ccc(Cl)c(Cl)c1)Nc1ccc(Cl)cc1Cl,nt,i,i,i,i,98
COCC(=O)N1CC2(C1)CN(C(=O)CN1CCOCC1)[C@@H](CO)c1c2c2ccc(OC)cc2n1C,nt,nt,nt,nt,i,nt
CCOC(=O)/C(=C\C=C1/Sc2ccccc2N1CC)C(C)=O,i,i,nt,i,nt,i
O=C(O)c1cc([N+](=O)[O-])cc2c1C=Cc1ccccc1O2,i,nt,i,38,i,i
COc1ccc(Cl)cc1C(=O)NNC(=S)NC(=O)c1cc(-c2ccccc2)nc2ccccc12,73,i,i,nt,nt,nt
COC(=O)c1ccc(=O)c2nc3/c(=C/O)c(O)cc(=O)c3[nH]c12,nt,i,nt,66,i,i
COc1ccc(C2=Nc3ccccc3N(C(=O)Cc3cc(OC)cc(OC)c3)C2C(=O)NC(C)C)cc1 (configuration not stated),i,nt,nt,i,i,nt
O=C(N/N=C/c1ccc(N2CCOCC2)s1)c1ccc(NS(=O)(=O)c2cccs2)cc1,i,i,i,i,i,i
c1ccc(-c2nc3cnccn3c2Nc2ccc3c(c2)OCCO3)cc1,i,i,i,nt,nt,nt
C=CCN1C(=O)[C@]2(CCS(=O)(=O)c3ccccc3)N=C(c3ccc(OCCCO)cc3)O[C@@H]2c2ccccc21,i,nt,nt,nt,i,nt
CC(C)COc1ccc(-c2nn(-c3ccccc3)cc2C(=O)Nc2nccs2)cc1,71.7,i,i,nt,nt,i
CN(C)S(=O)(=O)c1ccc(N2CCCC2)c(C(=O)NCC2CCCCC2)c1,i,nt,i,i,i,i
CCNC(=O)C[C@@H]1CC[C@H]2[C@@H](COC[C@@H](O)CN2C(=O)c2ccccn2)O1,i,i,nt,i,i,nt
CN1C(=O)c2cc(NC(=O)c3cnccn3)ccc2OC[C@@H]2O[C@H](CC(=O)NCC3CC3)CC[C@@H]21,nt,nt,nt,i,i,nt
COc1ccc2c3c([nH]c2c1)[C@H](CO)N(C(C)=O)CC31CN(C(C)=O)C1,nt,nt,nt,nt,i,nt
CC(C)(C)CC(C)(C)NC(=O)CSCC(=O)Nc1ccc2ccccc2c1,nt,i,nt,nt,nt,99
CC(=O)N1CCOc2cc(S(=O)(=O)NCc3ccc(F)cc3)c(C)cc21,i,i,nt,i,i,i
Cc1ccc(S(=O)(=O)N[C@@H]2CC[C@@H](CC(=O)NCc3ccccc3F)O[C@@H]2CO)cc1,i,i,nt,i,i,nt
O=C(CCSCc1ccccc1Cl)NCc1ccco1,i,nt,i,i,i,93.3
CCS(=O)(=O)Nc1ccc2c(c1)C(=O)N(C)[C@@H]1CC[C@@H](CC(=O)Nc3ccccc3)O[C@@H]1CO2,i,i,nt,i,i,nt
CC=Cc1ccc2n(c1=O)C[C@H]1[C@H](CO)[C@@H](C(=O)NCc3ccccc3)[C@@H]2N1Cc1ccccc1OC (mixture of isomers),nt,nt,nt,i,i,nt
O=C(NNCc1ccc(O)cc1)c1ccccc1Cl,i,i,i,i,i,99
